# Source: PubChem BioAssay
# TCR act = Activators of T cell receptors: qHTS campaign | 330,000 tested, under 10 active | AID 504894, 2011 | Potency, µM (top dose mostly 9.22 µM), without a hit: top-dose activation of IL-2 secretion, actives largely listed as activators | primary human leukocytes, anti-CD3, IL-2 HTRF, 48 h; note: % of control where 0% means no effect
#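 Compounds are tested in HTS on primary human leukocytes co-incubated with a-CD3 beads for 48 hr. IL-2 output is measured by time-resolved FRET.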
# Eya2 inh = qHTS Assay for Inhibitors of the Phosphatase Activity of Eya2; 330,000 tested, 0.006% active; recombinant Eya2, OMFP fluorescence dephosphorylation (OMFP is methylfluorescein phosphate); Protein phosphatase EYA2 (Homo sapiens), O00167; Potency, µM (highest dose often 76.9 µM), for inactives: top-dose activity, negative = inhibition, most hits filed as inhibitors; note: potency is the fitted concentration of half-maximal effect; % is set by controls: 0 for no effect and ±100 for the full control effect
#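 Eya2 protein (added as 0.2 uM solution) was preincubated with compound for 10 min at ambient temperature in 50 mM HEPES pH 7.5, 50 mM NaCl, 5 uM MgCl2, 0.05% BSA, 1 mM DTT. OMFP (added at 50 uM) then reacted 10 min; fluorescence read at 485/525 nm.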
# TSHR antagonist = Antagonists of the Thyroid Stimulating Hormone Receptor: HTS campaign; 330,000 tested, 0.2% active; Thyrotropin receptor (Homo sapiens), P16473; TSHR-expressing cells, TSH-stimulated cAMP HTRF, 2 h; stronger effect = lower value; activity change, negative = inhibition, % at 11.5 µM;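 active = activity change below a set negative limit, meaning inhibition stronger than a set level, cut at about -70% in these data; inconclusive = activity change between two set negative limits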; note: % is set by controls: 0 for no effect and ±100 for the full control effect
# Target sequence (P16473 whole entry, looked up): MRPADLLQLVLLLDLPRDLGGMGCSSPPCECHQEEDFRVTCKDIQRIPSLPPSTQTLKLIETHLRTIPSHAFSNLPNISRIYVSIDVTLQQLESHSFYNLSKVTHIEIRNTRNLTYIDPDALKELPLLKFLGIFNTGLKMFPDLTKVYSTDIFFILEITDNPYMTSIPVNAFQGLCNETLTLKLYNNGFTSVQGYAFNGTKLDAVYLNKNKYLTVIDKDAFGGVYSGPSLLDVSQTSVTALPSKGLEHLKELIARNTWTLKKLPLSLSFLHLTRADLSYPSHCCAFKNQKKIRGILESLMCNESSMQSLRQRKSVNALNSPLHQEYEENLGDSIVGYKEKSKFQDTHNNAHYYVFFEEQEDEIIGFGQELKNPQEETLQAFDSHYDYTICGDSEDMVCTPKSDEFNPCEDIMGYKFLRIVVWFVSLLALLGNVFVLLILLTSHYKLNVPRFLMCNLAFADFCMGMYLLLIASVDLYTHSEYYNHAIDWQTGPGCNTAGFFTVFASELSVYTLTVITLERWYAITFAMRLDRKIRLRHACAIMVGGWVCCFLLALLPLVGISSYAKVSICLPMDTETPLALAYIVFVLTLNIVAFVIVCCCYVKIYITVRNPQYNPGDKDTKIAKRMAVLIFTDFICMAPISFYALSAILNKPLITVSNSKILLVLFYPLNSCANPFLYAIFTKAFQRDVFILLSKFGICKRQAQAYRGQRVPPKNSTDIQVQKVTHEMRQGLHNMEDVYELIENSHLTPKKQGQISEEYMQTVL
#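 Antagonism was scored as loss of TSH-driven cAMP in TSHR cells, stimulated with 4nM TSH (EC80) for 2 hours at 37 deg C and detected by homogeneous HTRF competition immunoassay.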
# a7 integrin act = qHTS for Activators of Integrin-Mediated Alleviation for Muscular Dystrophy | alpha7betagal myoblasts, beta-gal FDG fluorescence, 48 h | Potency, µM (titrated, usually from 38.3 µM), for inactives: at the top dose activation, actives largely listed as activators | 350,000 tested, 0.064% active | AID 624291, 2012;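 note: potency is the fitted concentration of half-maximal effect; 100% = response of the positive control SU9516; nearly all actives have a fitted effect of over 60% in size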
#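 alpha7betagal+/- myoblasts (passage 13, 250/well) treated 48 h at 37C with compounds at 1:260 dilution of DMSO stock. Lysed, then beta-galactosidase activity read as FDG fluorescence (ex 480/em 540) after 30 min, with pre-read for autofluorescence.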
# Active calls of the source: *; ? = inconclusive; nt = no result shown; [ ] = dose if it differs, or a comment. Hits are enriched below; roughly 0.24% of the tested compounds scored in any of these assays. Unless noted, calls come from the whole dose curve; as a rule, active = well fitted curve in the direction sought with a large enough effect; inconclusive = small, poorly fitted or top-dose-only effect, or another doubt; inactive = no such curve, though single readings can be large; an effect the other way counts as inactive or inconclusive.
SMILES,TCR act,Eya2 inh,TSHR antagonist,a7 integrin act
Cc1cc(C)cc(OC(C)C(=O)NCCCn2ccnc2)c1 (stereo not drawn),-1.3%,-5.2%,-103.9*,4.6%
Cc1ccc(C)c(NC(=S)c2ccc3ccccc3n2)c1,7.4%[46.1 µM],-4.8%,-13.4,2.6%
Oc1ccccc1N1CCN(c2ccc3ccccc3n2)CC1,0.2%,1.8%,-77.5*,-16.4%
N/C(Cc1ccc([N+](=O)[O-])cc1)=N\OC(=O)Cc1ccccc1,18.3%[46.1 µM],3.1%,-8.2,-11.2%
COC(=O)C1SCC2C(=O)N(Cc3ccc(F)cc3)CC(=O)N21 (stereo not drawn),-5.3%,9.6%,10.9,8.91µM*
O=[N+]([O-])c1ccc(S(=O)(=O)c2ccccc2)nc1,-4.8%,-0.6%,-97.9*,-1.4%
COc1ccc(OC)c2c1C(=O)c1ccccc1C2=O,2.9%,40.0%,-0.5,-9.5%
CCN(CC)CCN1C(=O)c2cccc3cc(N)cc(c23)C1=O,-22.1%,-9.3%,-75.9*,-71.3%
CCCSc1nsc(NC(=O)CC)n1,-1.5%,-0.1%,-15.9,28.7%
COc1ccc(C(=O)N/C(=C/c2cccnc2)C(=O)N2CCN(C)CC2)cc1OC,-0.2%,2.1%,29.5,4.47µM*
COc1cc(C#N)ccc1OCC(=O)Nc1cccc(S(=O)(=O)N(C)c2ccccc2)c1,nt,nt,nt,-19.2%
COCCNC(=O)C(c1ccc(O)cc1)N(Cc1ccccc1)C(=O)CCC(=O)Nc1nccs1 (stereo not drawn),-2.4%,-4.7%,-3.2,3.8%
C[C@@H]1CNC(=O)c2c(C(=O)Nc3cccc(Cl)c3)ncn21,nt,nt,nt,8.5%
COCCn1c(=N)c(S(=O)(=O)c2ccc(Br)cc2)cc2c(=O)n3ccccc3nc21,2.0%,3.6%,-10.7,4.47µM*
CCCn1c(=O)c(C(=O)Nc2ncccc2O)c(O)c2ccccc21,nt,-1.2%,19.9,1.8%
CCOC(=O)c1ccc2c(c1)n(CC)c(/C=C/N(C)c1ccccc1)[n+]2CC,-4.3%[46.1 µM],1.2%,-12.8,0.0%
c1ccc(CCCNCCCn2cnc3c(OCc4ccccc4)ncnc32)cc1,-2.5%,nt,nt,-6.9%
COc1cc2oc(=O)cc(-c3ccc(-c4ccc(CO)cc4)cc3)c2c(OC)c1OC,0.8%[46.1 µM],-9.6%,-18.5,20.5%
C[C@@H]1CN([C@H](C)CO)S(=O)(=O)c2ccc(C#CCN(C)C)cc2O[C@@H]1CN(C)Cc1ccccc1F,nt,nt,nt,-17.6%
COc1cccc(C(=O)Nc2ccc(NC(=O)C3C4C=CC(C4)C3C(=O)O)cc2)c1 (stereo not drawn),15.1%,5.9%,8.0,-9.1%
Cc1c(/C=N/Nc2ccc(F)cc2)c(O)n(C)c(=O)c1C#N,-5.0%,-2.7%,-3.9,7.08µM*
O=[N+]([O-])c1cccc(S(=O)(=O)N2CCN(S(=O)(=O)N3CCOCC3)CC2)c1,-1.2%,-2.3%,8.8,10µM*
CC(C)(C)NC(=O)CSc1nnc(C2CC2)n1Cc1ccccc1,0.6%,10.7%,4.1,27.2%
O=C(Nc1nc(-c2ccccc2)cs1)c1ccccc1NS(=O)(=O)c1ccc(F)cc1,0.1%[46.1 µM],-3.6%,-85.1*,-54.0%
CC1(C)CC(=O)C2=C(C1)O[C@@]1(CCCCN3C(=O)c4ccccc4C3=O)Cc3ccccc3C2O1,nt,-7.5%[15.4 µM],nt,nt
SMILES,TCR act,Eya2 inh,TSHR antagonist,a7 integrin act
Nc1ncnc2c1nc(Sc1ccc(Cl)cc1)n2[C@H]1OC2COP(=O)(O)O[C@@H]2C1O (stereo partly drawn),nt,5.2%,-6.5,nt
O=C(Nc1ccccc1C(F)(F)F)N1CCN(c2ccccn2)CC1,-5.2%,1.2%,0.1,11.1%
CCN(c1ccccc1)S(=O)(=O)c1ccc(C(=O)Nc2ccncc2)cc1,2.2%,7.5%,-12.9,-0.8%
O=c1[nH]c(C2CCN(S(=O)(=O)c3cccc(Cl)c3)CC2)nc2c1nnn2Cc1ccccc1,-5.8%,-1.1%,-103.5*,-114.3%
CCc1ccc(NS(=O)(=O)c2cc3[nH]c(=O)c(=O)[nH]c3cc2C)cc1,-7.1%,10.0%,-140.2*,-16.8%
Cc1cc(N=NC(=O)c2ccccc2O)c2ccccc2c1O,-1.1%,2.7%,-71.8*,-39.2%
CCCSc1nsc(NC(=O)C(c2ccccc2)c2ccccc2)n1,-2.5%,1.8%,-80.0*,-40.3%
O=C(NC(Nc1nc2ccc([N+](=O)[O-])cc2s1)(C(F)(F)F)C(F)(F)F)c1ccccc1Cl,4.8%,-11.0%,-83.2*,-38.4%
COc1cccc(-c2nc(CS(=O)(=O)CC(=O)NC3CCCCCC3)c(C)o2)c1,-1.7%,-2.8%,-97.0*,-1.5%
CCN(CC)c1ccc2nc3ccccc3[n+](CC)c2c1,52.9%,?,-140.3*,-47.1%
Cc1cc(C)n(C(=O)/C(C#N)=N/Nc2cc(Cl)cc(Cl)c2)n1,4.7%,3.8%,-81.9*,-0.6%
O=C1N(Cc2ccccc2)CC2(Br)COCOC12O (stereo not drawn),0.5%,nt,nt,0.0%
Cc1ccc(CNC(=O)CSc2nnc3c(n2)[nH]c2ccccc23)cc1,9.4%,11.1%,-82.0*,-3.9%
COc1ccc(-c2csc(NC(=O)CSc3nc(C)cs3)n2)cc1,1.5%,nt,nt,-7.8%
CCN(c1ccccc1)S(=O)(=O)c1ccc(NC(=O)c2nc(S(C)(=O)=O)ncc2Cl)cc1,-1.6%,-7.1%,-88.9*,-64.7%
CC(=O)Nc1ccc(NC(=O)c2cc(=O)c3cc(C)cc(C)c3o2)cc1,-16.3%,-9.4%,-4.7,11.2µM*
COc1ccccc1CNS(=O)(=O)c1ccc(-n2cccn2)cc1,-0.1%,1.2%,-110.5*,12.6%
Cc1c(NC(=O)Nc2ccccc2Cl)c(=O)n(-c2ccccc2)n1C,-2.8%,3.4%,-79.8*,?
O=[N+]([O-])c1cnc(Sc2ccncn2)s1,6.1%,-7.3%,-89.4*,-68.8%
CN(C)c1ccc(NC(=S)c2ccc3ccccc3n2)cc1,0.1%,0.9%,-91.4*,-2.3%
O=S(=O)(Nc1ccc(O)c(Sc2nc3ccccc3s2)c1)c1cccc2ccccc12,-7.6%[46.1 µM],8.7%,-88.0*,-16.9%
c1ccc(CN2CCCC3(CCCN(Cc4nc(COc5ccccc5)no4)C3)C2)cc1 (stereo not drawn),1.8%,14.0%,-4.8,-13.1%
Oc1cc(CNC2CCCCC2)c(O)cc1CNC1CCCCC1,-0.2%,nt,nt,9.7%
C#Cc1cccc(N2C(=O)C3C4C=CC(C3C2=O)C2C(=O)N(c3cccc(C#C)c3)C(=O)C42)c1 (stereo not drawn),-3.6%,nt,nt,19.4%
COc1ccc(OC)c2c1C(=O)C(Cl)=C(Cl)C2=O,11.7%,4.1%,-103.4*,?
